Only some compounds are listed: those with a hit (about 16% of all), similar ones and a draw of the others.
miR-21 act – qHTS Assay for Modulators of miRNAs and/orActivators of miR-21 | HeLa miR-21 FLuc reporter, luciferase, 48 h | Potency, µM (top dose mostly 38.3 µM), inactives show at the top dose activity change, positive = activation, hits mostly activators | 340,000 tested, under 10 active | AID 2288, 2010;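 further: % of control where 0% means no effect; miR-21 action dims this reporter so a rising signal means less miR-21 action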
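Luminescence from a firefly luciferase reporter carrying a miR-21 binding site downstream, stably expressed under a CMV promoter in HeLa cells that make miR-21 endogenously, reports miRNA modulation after 48 h compound exposure up to approximately 40uM final.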
uPA generation – qHTS for Inhibitors of Cell Surface uPA Generation; Potency, µM (highest dose often 38.3 µM), inactives show at the highest dose activity change, negative = inhibition, most hits filed as inhibitors; hit rate 0.31% among 330,000; AID 540303, 2011; cell surface uPA generation assay, qHTS; active means well fitted inhibition curve with a large enough effect; inconclusive means small, poorly fitted or top-dose-only effect; inactive means no such curve, though single readings can be large or run the other way; tested in mouse RAW 264.7 cells; further: potency means the concentration at half of the fitted maximal effect; on the % scale 0 is the no-effect control and ±100 the full control effect; nearly all actives have a fitted effect of over 55% in size
TDP1 inh – qHTS Assay for Inhibitors of Tyrosyl-DNA Phosphodiesterase (TDP1). Tyrosyl-DNA phosphodiesterase 1 (Homo sapiens), Q9NUW8. recombinant TDP1, AlphaScreen DNA substrate cleavage. Potency, µM (doses to about 130 µM), without a hit: at the top dose activity change, negative = inhibition, hits mostly inhibitors. hit rate 0.28% among 350,000. AID 485290, 2010; further: potency means the concentration at half of the fitted maximal effect; on the % scale 0 is the no-effect control and ±100 the full control effect; nearly all actives have a fitted effect of over 40% in size
Target sequence (Q9NUW8 whole entry, looked up): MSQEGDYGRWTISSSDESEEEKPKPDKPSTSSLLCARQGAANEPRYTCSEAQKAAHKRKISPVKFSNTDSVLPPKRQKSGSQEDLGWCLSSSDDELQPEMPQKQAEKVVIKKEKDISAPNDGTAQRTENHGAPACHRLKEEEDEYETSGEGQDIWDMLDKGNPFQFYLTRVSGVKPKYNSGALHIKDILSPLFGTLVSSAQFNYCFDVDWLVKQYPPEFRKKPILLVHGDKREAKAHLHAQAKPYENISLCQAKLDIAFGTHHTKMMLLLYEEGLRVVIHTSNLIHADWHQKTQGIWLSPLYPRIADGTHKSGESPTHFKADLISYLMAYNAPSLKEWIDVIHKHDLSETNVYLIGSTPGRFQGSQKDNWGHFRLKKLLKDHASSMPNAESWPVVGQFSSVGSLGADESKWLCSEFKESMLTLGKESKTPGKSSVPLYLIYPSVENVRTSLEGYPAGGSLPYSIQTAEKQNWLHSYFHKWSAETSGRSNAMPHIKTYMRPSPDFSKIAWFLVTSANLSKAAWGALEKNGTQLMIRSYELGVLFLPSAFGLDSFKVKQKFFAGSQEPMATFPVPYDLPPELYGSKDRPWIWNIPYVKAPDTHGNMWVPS
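Enzyme-compound mixtures sat 15 min at room temperature, followed by a 5 min reaction with 15 nM final substrate and 10 min with AlphaScreen beads. Recombinant human Tdp1 was used at 1 nM final.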
DT40 TDP1 CPT – qHTS for Inhibitors of human tyrosyl-DNA phosphodiesterase 1 (TDP1): qHTS in cells in presence of CPT. chicken DT40 Tdp1-/-;hTDP1 cells + 20 nM CPT, ATP luminescence, 48 h. Potency, µM (doses to about 46.2 µM), without a hit: at the highest dose activity change, negative = growth inhibition, hits mostly inhibitors. hit rate 12% among 420,000. AID 686979, 2013; further: potency means the concentration at half of the fitted maximal effect; on the % scale 0 is the no-effect control and ±100 the full control effect; nearly all actives have a fitted effect of over 55% in size
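Cell growth measured by CellTiter-Glo luminescence after a minimum 48 h, 37 C compound exposure with 20 nM CPT in Tdp1-knockout DT40 cells stably expressing hTDP1, seeded 400/well; qHTS titration format.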
TDP1 cell noCPT – qHTS for Inhibitors of human tyrosyl-DNA phosphodiesterase 1 (TDP1): qHTS in cells in absence of CPT; DT40 Tdp1-/- hTDP1 cells, no CPT, ATP luminescence, 48 h; AID 686978, 2013; Potency, µM (highest dose often 46.2 µM), for inactives: at the highest dose activity change, negative = growth inhibition, actives largely listed as inhibitors; hit rate 15% among 420,000; further: potency means the concentration at half of the fitted maximal effect; on the % scale 0 is the no-effect control and ±100 the full control effect; nearly all actives have a fitted effect of over 55% in size
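No-CPT arm: Tdp1-/-;hTDP1 DT40 cells (400/well) plus compounds, incubated ≥48 hr at 37 °C. Readout CellTiter-Glo luminescence.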
The depositor's hits bear a star; ? = inconclusive; · = not tested or not shown; [ ] = dose if it differs, or a comment. Unless noted, the call rests on the fitted dose curve; in most records, active means well fitted curve in the direction sought with a large enough effect; inconclusive means small, poorly fitted or top-dose-only effect, or another doubt; inactive means no such curve, though single readings can be large; an effect the other way counts as inactive or inconclusive.

SMILES | miR-21 act | uPA generation | TDP1 inh | DT40 TDP1 CPT | TDP1 cell noCPT
Cc1nc(C/C(=N\Nc2ccccc2)c2ccc(O)cc2O)cs1 | -21.3% | ? | 10.3% | ? | ?
CCN(Cc1ccccc1)Cc1c(O)ccc2c(=O)c(-c3ccccc3Cl)c(C(F)(F)F)oc12 | -1.7% | · | · | 18.4µM* | ?
CCOC(=O)NN=C1c2ccccc2-c2ccccc21 | 4.6% | 0.8% | · | ? | ?
Cc1c(-c2ccn[nH]2)cc(NC(=O)c2ccc(Cl)cc2)c(=O)n1N | 3.8% | 2.8% | 5.9% | 6.7% | -22.6%
Cc1cccc(NC(=O)c2cc3c(=O)n4cccc(C)c4nc3s2)c1C | 7.2% | · | 1.8% | 1.84µM* | 2.31µM*
CC(C)(C)OC(=O)N1CCN(C(=O)OCC2c3ccccc3-c3ccccc32)CC1C(=O)O (configuration not stated) | · | -4.1% | · | 23.1µM* | ?
Cc1cc(/C=C2\SC(=Nc3ccccc3)NC2=O)c(C)n1-c1ccc(S(N)(=O)=O)cc1 | 23.0% | -13.8% | 6.7% | 5.17µM* | 2.59µM*
CC(C)(C)c1cc2nc(NCc3cccc(Cl)c3)ccn2n1 | · | · | · | 18.4µM* | 16.4µM*
Cc1sc(NC(=O)CN2CCCC2)nc1-c1ccc2c(c1)CCN2C(=O)c1ccc(F)cc1 | -0.7% | 2.1% | · | ? | 18.4µM*
Cc1noc(C)c1COc1ccccc1C(=O)Nc1ccc(C(N)=O)cc1 | · | -11.6% | 0.5% | 23.5% | 3.1%
[O-]/C(=C(\C(=S)Nc1ccccc1F)[n+]1ccccc1)c1ccc(-c2ccccc2)cc1 | -21.2% | 2.4% | 2.6% | -5.4% | -6.1%
CCCc1nc2ccccc2c(=O)n1N | -1.3% | -2.7% | 2.0% | 3.6% | -5.7%
CCOc1cc(C(=O)OCC(=O)Nc2ccc(Cl)cn2)ccc1OCC(=O)N1CCOCC1 | -2.0% | -1.7% | 0.6% | 3.6% | ?
Cc1cccn2cc(-c3ccc(S(=O)(=O)N4CCOCC4)cc3)nc12 | -5.3% | -0.7% | 0.0% | ? | 16.4µM*
CCCCCCCC/C=C\CCCCCCCC(=O)N(CCO)CCO | · | · | 5.4% | · | ·
O=C(NCc1ccccc1)C(c1ccc(-c2ccccc2)cc1)N1CCN(CCN2CCOCC2)CC1 (configuration not stated) | · | · | · | 16.4µM* | 20.6µM*
CC(=O)N/C(=C\c1ccc(F)cc1)C(=O)OC(C)C | -0.4% | 1.0% | 0.6% | -20.0% | ?
CC(Sc1nc(NCc2ccccc2)nc(N(C)C)n1)C(=O)Nc1ccccc1 (configuration not stated) | 14.9% | · | 1.0% | 23.1µM* | 20.6µM*
Cc1ccc(-n2ncc3c2CCCC3NC(=O)c2ccccc2N2CCOCC2)cc1C (configuration not stated) | 10.5% | 24.1% | 1.4% | 16.4µM* | ?
CCc1ccc2c(CN3CCC(C(=O)OC)CC3)cc(=O)oc2c1 | -10.4% | -0.4% | · | -1.2% | -28.5%
O=C(CN1C(=O)C2CC=C(Cl)CC2C1=O)NCc1ccccc1 (configuration not stated) | -2.3% | 5.9% | -1.0% | -19.1% | ?
CCc1nn(CC(=O)NCCCN2CCc3ccccc3C2)c(=O)c2cc3sccc3n12 | -14.1% | -18.0% | 2.6% | 23.1µM* | ?
Cc1ccc(C2(CCN)CCOC(C(C)C)C2)cc1 (configuration not stated) | -0.4% | 5.0% | 0.6% | 23.1µM* | ?
CCOC(=O)C1=C(C)NC(C)=C(C(=O)OC)[C@@H]1c1cccc([N+](=O)[O-])c1 | · | · | 6.2%[21 µM] | · | ·
CC12C(=O)N(c3cccc4cccnc34)C(=O)C1C1C=CC2C1 (configuration not stated) | 7.0% | 7.8% | 3.9% | 38.0% | 4.9%
SMILES | miR-21 act | uPA generation | TDP1 inh | DT40 TDP1 CPT | TDP1 cell noCPT
CCc1nc2c(OCCC3CCCCC3)cccn2c1N(C)C(=O)c1ccncc1 | · | · | · | 16.4µM* | 14.6µM*
COc1cccc(OC)c1C(=O)OCC(=O)N1CCC(Cc2ccccc2)CC1 | · | 4.2% | -0.9% | -3.7% | -6.0%
O=C(/C=C/c1ccco1)c1ccc(NC(=O)C23CC4CC(CC(C4)C2)C3)cc1 | -14.3% | -1.9% | 0.0% | 20.6µM* | 14.6µM*
O=C1CC(C(=O)O)C2(CCCC2)O1 (configuration not stated) | · | · | · | 1.5% | 3.1%
CC(=O)c1sc2c(c1C)c(=O)n(-c1ccc(Cl)cc1)c(=O)n2Cc1cc(=O)n2cc(Cl)ccc2n1 | 3.0% | · | 0.0% | -3.7% | -6.0%
CCN(CC)c1ccc(-c2nc3cnccn3c2NC2CCCC2)cc1 | -11.2% | 0.8% | 7.8% | 20.6µM* | ?
CCO[C@H]1OC(C(=O)NCc2nc3ccccc3[nH]2)=C[C@@H](c2csc3ccccc23)[C@@H]1CCCO | 15.2% | -6.8% | 6.4% | ? | 16.4µM*
Cc1ccc(C(=O)NCCC(C)C)cc1NC(=O)c1nsc2ccccc12 | -22.7% | · | 2.7% | 16.4µM* | ?
COCc1nc2ccccc2n1CCCOc1ccccc1 | -15.0% | 5.2% | 2.2% | 23.1µM* | 25.9µM*
CCN(C(=O)COC(=O)c1oc2ccccc2c1C)c1c(N)n(Cc2ccccc2)c(=O)[nH]c1=O | · | 11.7% | 0.7% | ? | -4.9%
Cc1cc(C)cc(NC(=O)[C@@H](NC(=O)c2ccco2)C(C)C)c1 | -3.9% | 0.5% | 8.2% | -1.5% | -0.3%
COC(=O)c1c(C)[nH]c(C(=O)OCC(=O)c2c(N)n(CC(C)C)c(=O)n(C)c2=O)c1C | · | 0.3% | 0.9% | ? | 14.6µM*
Cc1ccc(Cc2c(-c3ccc(C#N)cc3)nc3ccc(Br)cn23)cc1 | · | · | · | 20.6µM* | ?
O=C(c1ccc(CS(=O)Cc2ccc(Cl)cc2)o1)N1CCN(c2ccccn2)CC1 (configuration not stated) | 19.9% | 3.5% | 6.2% | ? | ?
O=C(CCc1ccccc1)N/N=C/c1cc(Br)ccc1O | -3.7% | -7.2% | -7.9% | 2.59µM* | 4.11µM*
CCOc1ccc(N2C(=O)C3C(c4ccccc4)=NN(c4ccccc4)C3C2=O)cc1 (configuration not stated) | -3.2% | 8.1% | ? | -3.2% | -5.1%
O=C(Oc1ccccc1)N1CCCC1 | 0.1% | 10.1% | · | 5.1% | 0.0%
